Data published in PubChem BioAssay (Tox21).
“And” between values parts separate entries of the source, which are not always exact repeats. Equal values may be shown once. Results filed as inconclusive are left out. More than one record can exist for a structure, and the calls need not agree. The source made the active and inactive calls. Unless noted, calls come from the whole dose curve.

Experiments:
[1] = Nuclear factor erythroid 2-related factor 2/antioxidant responsive element (Nrf2/ARE) small molecule agonists: qHTS cell viability counter screen in human keratinocytes (AID 1919968; active = well fitted curve in the direction sought with a large enough effect in the repeat runs; an effect the other way counts as inactive or inconclusive; note: nearly all actives have a fitted effect of over 55% in size)
Method in brief: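 Measured as CellTiter-Fluor fluorescence, this readout tracks cytotoxicity in the same wells as the ARE-luciferase screen. HaCaT reporter cells (1,500/well) received compounds after a 5 h pre-incubation and were exposed for 23 h.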

[2] = Nuclear factor erythroid 2-related factor 2/antioxidant responsive element (Nrf2/ARE) small molecule agonists: luciferase reporter gene qHTS assay in human keratinocytes (AID 1919969); note: nearly all actives have a fitted effect of over 35% in size; note: potency is the fitted concentration of half-maximal effect
[3] = molecular target: Gonadotropin-releasing hormone receptor (Homo sapiens) (UniProt P30968); test: Human gonadotropin-releasing hormone receptor (GnRHR) small molecule agonists, calcium flux assay in GnRHR-HEK293 cells (AID 1920063); note: nearly all actives have a fitted effect of over 35% in size
Method in brief: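 Fluorescence kinetics (480 nm excitation, 540 nm emission; 3 min, 1 s steps) report calcium mobilisation in human GnRHR-HEK293 cells in agonist mode. Dye incubation: 1 h, 37 C.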

[4] = p53 small molecule agonists, cell-based qHTS assay with human liver microsomes (AID 1963577);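 note: p53 response element beta-lactamase reporter cells with liver microsomes plus NADPH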
Method in brief: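 Steps: plate p53RE-bla cells, incubate 5 h at 37 C; add compound in DMSO; add microsomes (0.5 mg/mL final) and NADPH (0.5 mg/mL final); incubate 16 h at 37 C; add LiveBLAzer, 2 h RT; read fluorescence.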

[5] = p53 small molecule agonists, cell-based qHTS assay with rat liver microsomes (AID 1963578)
Method in brief: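 Metabolic activation is supplied by rat liver microsomes with NADPH (each 0.5 mg/mL final). p53RE-bla cells incubate with compound 16 h at 37 C; reporter activity is measured by LiveBLAzer fluorescence.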

[6] = p53 small molecule agonists, cell-based qHTS assay with human liver microsomes: qHTS cell viability counter screen (AID 1963579); note: nearly all actives have a fitted effect of over 45% in size; note: potency is the fitted concentration of half-maximal effect
Method in brief: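 After the 460/530 nm beta-lactamase read, CellTiter-Glo was added to the same wells and luminescence measured after 30 min at room temperature, giving viability of p53RE-bla cells treated 16 h with compounds plus microsomes and NADPH.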

[7] = p53 small molecule agonists, cell-based qHTS assay with rat liver microsomes: qHTS cell viability counter screen (AID 1963580); note: nearly all actives have a fitted effect of over 45% in size; note: potency is the fitted concentration of half-maximal effect
Method in brief: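 Viability is assessed in parallel with the p53 reporter read: HCT-116 p53RE-bla cells receive compounds plus rat microsomes and NADPH (0.5 mg/mL final apiece), incubate 16 h at 37 C, and then CellTiter-Glo luminescence is recorded.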

[8] = p53 small molecule agonists, cell-based qHTS assay: qHTS cell viability counter screen (AID 1963581); note: nearly all actives have a fitted effect of over 45% in size
Method in brief: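 In the same plates used for the p53 bla reporter, HCT-116 cells given compounds for 16 h at 37 C received CellTiter-Glo; luminescence was recorded 30 min later at room temperature.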

[9] = p53 small molecule agonists, cell-based qHTS assay (AID 1963582; active = well fitted activation curve with a large enough effect in the signal ratio in the repeat runs, not every such curve was filed as active; the % refers to the signal ratio)
Method in brief: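 Compounds are pin-transferred in DMSO onto p53RE-bla cells and incubated 16 h at 37 C. The B/G FRET beta-lactamase substrate is then applied for 2 h at RT and fluorescence recorded.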

[10] = molecular target: 5-hydroxytryptamine receptor 2A (Homo sapiens) (UniProt P28223); test: 5-hydroxytryptamine receptor 2A (HTR2A) small molecule antagonists, cell-based qHTS assay (AID 1963586); note: nearly all actives have a fitted effect of over 45% in size
Method in brief: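 Antagonist-mode intracellular calcium assay: DOI (4 nM) added after 5 min compound pre-incubation at room temperature to dye-loaded HTR2A-CHO cells. Fluorescence followed for 3 min, sampled every second.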

[11] = molecular target: 5-hydroxytryptamine receptor 2A (Homo sapiens) (UniProt P28223); test: 5-hydroxytryptamine receptor 2A (HTR2A) small molecule agonists, cell-based qHTS assay (AID 1963587); note: nearly all actives have a fitted effect of over 30% in size
Method in brief: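 CHO cells stably expressing human HTR2A, plated 18 h, loaded with calcium dye 1 h at 37 C. Agonist mode: compounds added and intracellular calcium fluorescence recorded kinetically for 2 min at 1 sec intervals.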

[12] = molecular target: Muscarinic acetylcholine receptor M1 (Homo sapiens) (UniProt P11229); test: Cholinergic receptor muscarinic 1 (CHRM1) small molecule antagonists, cell-based qHTS assay (AID 1963588); note: nearly all actives have a fitted effect of over 40% in size; note: potency is the fitted concentration of half-maximal effect
Method in brief: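 CHRM1-CHO calcium-flux assay, antagonist mode. Cells were seeded 18 h, dye-loaded 1 h at 37 C and given compound for 5 min at RT, then acetylcholine was added at 50nM. FDSS fluorescence was read 3 min; 15 concentrations, three runs.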

[13] = molecular target: Muscarinic acetylcholine receptor M1 (Homo sapiens) (UniProt P11229); test: Cholinergic receptor muscarinic 1 (CHRM1) small molecule agonists, cell-based qHTS assay (AID 1963589); note: nearly all actives have a fitted effect of over 35% in size
Method in brief: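 Each compound was tested at 15 concentrations across three independent runs on dye-loaded CHO cells stably expressing human CHRM1, reading intracellular calcium fluorescence kinetically at 1 sec intervals.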

[14] = cAMP Responsive Elements (CRE) small molecule agonists, cell-based qHTS assay (AID 1963590)
Method in brief: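 Cell line: CRE-bla HEK 293T; medium DMEM/10% dialyzed FBS/0.1 mM NEAA/1 mM pyruvate/25 mM HEPES; 3 h compound exposure; beta-lactamase FRET readout after 2 h substrate loading at RT.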

[15] = cAMP Responsive Elements (CRE) small molecule antagonists, cell-based qHTS assay (AID 1963591; active = well fitted inhibition curve with a large enough effect in the signal ratio in the repeat runs, not every such curve was filed as active; the % refers to the signal ratio)
Method in brief: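 Inhibition of NKH477-driven (0.25 uM final) CRE-beta-lactamase signal in HEK293T cells, 3 h compound exposure at 37 °C, detected by FRET substrate fluorescence.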

[16] = molecular target: Beta-2 adrenergic receptor (Homo sapiens) (UniProt P07550); test: Adrenergic beta2 receptor (ADRB2) small molecule antagonists, cell-based qHTS assay (AID 1963592); note: series mostly up to about 92 µM; nearly all actives have a fitted effect of over 50% in size
Method in brief: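 Cells (CHO, stable ADRB2 overexpression) incubated 18-20hr at 37C; compounds added from DMSO; agonist mix (1nM isoproterenol, 100uM IBMX, 25uM Ro-20-1724) added; 0.5hr RT; d2-cAMP and anti-cAMP-cryptate added; 1hr RT; 665/615 nm read.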

[17] = molecular target: D(2) dopamine receptor (Homo sapiens) (UniProt P14416); test: Dopamine D2 receptor (DRD2) small molecule agonists, cell-based qHTS assay (AID 1963594); note: nearly all actives have a fitted effect of over 35% in size
Method in brief: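 HEK293 cells stably expressing human DRD2, pre-treated with PDE inhibitor Ro20-1724 (0.1 mM final) and compound 10 min at room temperature, then stimulated with NKH477 (200nM […]) for 30 min. cAMP read by HTRF (665/620 nm).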

[18] = molecular target: D(2) dopamine receptor (Homo sapiens) (UniProt P14416); test: Dopamine D2 receptor (DRD2) small molecule antagonists, cell-based qHTS assay (AID 1963595; active = well fitted inhibition curve with a large enough effect in the signal ratio in the repeat runs, with a control signal flat; the % refers to the signal ratio)
Method in brief: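 Antagonism was scored as restored cAMP in HEK293-DRD2 cells. These cells were stimulated with 200 nM NKH477 and 12 nM quinpirole for 30 min at room temperature, in the presence of 0.1 mM Ro20-1724.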

[19] = molecular target: KiSS-1 receptor (Homo sapiens) (UniProt Q969F8); test: Human kisspeptin (KISS1R) small molecule agonists, calcium flux assay in KISS1R-HEK293 cells (AID 1920064; active = well fitted curve in the direction sought with a large enough effect in the repeat runs; an effect the other way counts as inactive or inconclusive)
Method in brief: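 Measures KISS1R agonism through calcium-sensitive dye fluorescence in stably transfected HEK293 cells, read for 3 min after pin-tool compound delivery; 15-point titrations in triplicate.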

[20] = molecular target: Beta-2 adrenergic receptor (Homo sapiens) (UniProt P07550); test: Adrenergic beta2 receptor (ADRB2) small molecule agonists, cell-based qHTS assay (AID 1963593);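 note: CHO cells stably overexpressing human ADRB2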
Method in brief: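 CHO cells stably over-expressing ADRB2 were plated overnight at 37C, then dosed with compounds plus a stimulation mix containing 100uM IBMX and 25uM Ro-20-1724 for 0.5hr at room temperature. cAMP was measured by HTRF competition, 1hr.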
% is set by controls: 0 for no effect and ±100 for the full control effect.

Chain of Gonadotropin-releasing hormone receptor (Homo sapiens) (P30968 whole entry, looked up): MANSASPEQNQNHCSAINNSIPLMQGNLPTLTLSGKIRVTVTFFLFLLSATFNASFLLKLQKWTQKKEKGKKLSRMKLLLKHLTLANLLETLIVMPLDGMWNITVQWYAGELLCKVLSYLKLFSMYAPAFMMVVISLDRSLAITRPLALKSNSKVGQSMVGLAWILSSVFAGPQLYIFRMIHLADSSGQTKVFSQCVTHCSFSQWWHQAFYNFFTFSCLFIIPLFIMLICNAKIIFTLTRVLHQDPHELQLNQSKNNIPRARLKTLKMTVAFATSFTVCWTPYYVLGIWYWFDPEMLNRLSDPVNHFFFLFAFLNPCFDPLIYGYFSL
Chain of 5-hydroxytryptamine receptor 2A (Homo sapiens) (P28223 whole entry, looked up): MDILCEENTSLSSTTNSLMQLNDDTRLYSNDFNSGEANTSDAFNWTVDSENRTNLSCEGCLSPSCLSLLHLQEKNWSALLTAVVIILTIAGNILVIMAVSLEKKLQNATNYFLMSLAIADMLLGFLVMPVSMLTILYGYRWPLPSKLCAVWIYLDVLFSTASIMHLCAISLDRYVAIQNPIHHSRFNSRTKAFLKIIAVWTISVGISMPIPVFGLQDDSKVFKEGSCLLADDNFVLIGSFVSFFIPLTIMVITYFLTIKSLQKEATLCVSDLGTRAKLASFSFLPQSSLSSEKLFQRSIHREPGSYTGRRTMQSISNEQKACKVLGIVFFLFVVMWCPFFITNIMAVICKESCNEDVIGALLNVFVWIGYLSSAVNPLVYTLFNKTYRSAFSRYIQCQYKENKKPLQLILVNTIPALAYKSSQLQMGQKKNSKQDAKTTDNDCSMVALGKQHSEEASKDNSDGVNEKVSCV
Chain of Beta-2 adrenergic receptor (Homo sapiens) (P07550 whole entry, looked up): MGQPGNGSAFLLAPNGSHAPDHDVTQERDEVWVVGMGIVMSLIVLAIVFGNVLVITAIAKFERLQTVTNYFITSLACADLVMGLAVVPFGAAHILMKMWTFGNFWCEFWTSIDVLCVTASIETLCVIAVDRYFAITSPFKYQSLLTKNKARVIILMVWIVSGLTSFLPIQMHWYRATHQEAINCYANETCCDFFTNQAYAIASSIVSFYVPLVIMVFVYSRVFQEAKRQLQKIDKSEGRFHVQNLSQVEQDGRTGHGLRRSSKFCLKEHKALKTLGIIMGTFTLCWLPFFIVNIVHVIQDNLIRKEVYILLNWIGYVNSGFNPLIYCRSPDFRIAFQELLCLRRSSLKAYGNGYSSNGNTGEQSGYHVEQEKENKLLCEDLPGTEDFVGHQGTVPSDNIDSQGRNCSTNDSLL
Chain of D(2) dopamine receptor (Homo sapiens) (P14416 whole entry, looked up): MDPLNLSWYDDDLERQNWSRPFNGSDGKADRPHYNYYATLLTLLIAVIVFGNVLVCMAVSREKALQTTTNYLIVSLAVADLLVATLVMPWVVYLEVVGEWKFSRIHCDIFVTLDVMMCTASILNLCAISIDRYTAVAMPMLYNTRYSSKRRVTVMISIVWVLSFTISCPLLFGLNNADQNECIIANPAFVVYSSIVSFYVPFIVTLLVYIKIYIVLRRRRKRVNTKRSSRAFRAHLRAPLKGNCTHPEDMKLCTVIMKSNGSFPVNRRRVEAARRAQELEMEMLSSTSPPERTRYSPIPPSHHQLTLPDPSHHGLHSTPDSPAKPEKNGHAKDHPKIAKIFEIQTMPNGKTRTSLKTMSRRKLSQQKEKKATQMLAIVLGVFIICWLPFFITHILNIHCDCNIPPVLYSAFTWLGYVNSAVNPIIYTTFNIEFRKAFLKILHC
Chain of KiSS-1 receptor (Homo sapiens) (Q969F8 whole entry, looked up): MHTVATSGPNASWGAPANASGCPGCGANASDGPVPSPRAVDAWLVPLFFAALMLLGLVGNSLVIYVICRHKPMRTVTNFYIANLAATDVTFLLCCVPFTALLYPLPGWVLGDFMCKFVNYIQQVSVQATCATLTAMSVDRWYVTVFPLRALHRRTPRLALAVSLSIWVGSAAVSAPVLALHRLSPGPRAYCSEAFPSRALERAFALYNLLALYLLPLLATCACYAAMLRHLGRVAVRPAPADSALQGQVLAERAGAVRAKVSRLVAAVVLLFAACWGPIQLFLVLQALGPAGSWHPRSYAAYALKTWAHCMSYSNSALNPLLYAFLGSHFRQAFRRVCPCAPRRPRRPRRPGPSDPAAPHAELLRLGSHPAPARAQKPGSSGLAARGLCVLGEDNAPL
Chain of Muscarinic acetylcholine receptor M1 (Homo sapiens) (P11229 whole entry, looked up): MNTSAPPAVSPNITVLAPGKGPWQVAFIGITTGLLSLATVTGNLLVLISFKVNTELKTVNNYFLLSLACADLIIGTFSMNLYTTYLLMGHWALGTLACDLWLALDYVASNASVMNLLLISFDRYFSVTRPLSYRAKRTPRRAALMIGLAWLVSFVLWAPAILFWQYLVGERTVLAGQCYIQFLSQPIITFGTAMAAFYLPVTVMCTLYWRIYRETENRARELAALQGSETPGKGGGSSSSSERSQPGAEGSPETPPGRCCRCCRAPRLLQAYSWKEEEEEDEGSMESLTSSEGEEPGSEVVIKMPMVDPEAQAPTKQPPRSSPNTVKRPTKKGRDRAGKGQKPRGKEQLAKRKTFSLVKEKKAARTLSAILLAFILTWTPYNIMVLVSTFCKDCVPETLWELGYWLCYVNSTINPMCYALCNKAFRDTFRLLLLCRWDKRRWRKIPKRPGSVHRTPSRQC

Nc1ccc([N+](=O)[O-])c(C(F)(F)F)c1
inactive: Potency [1] | Potency [2] | Potency [3] | Potency [4] | Potency [5] | Potency [6] | Potency [7] | Potency [8] | Potency [9] | Potency [10] | Potency [11] | Potency [12] | Potency [13] | Potency [14] | Potency [15] | Potency [16] | Potency [17] | Potency [18]

NCCO
active: Potency [12] 18.8 µM
inactive: Potency [1] | Potency [3] | Potency [19] | Potency [5] | Potency [8] | Potency [9] | Potency [10] | Potency [11] | Potency [14] | Potency [15] | Potency [16] | Potency [17] | Potency [18]
inactive and 36.3 µM (active): Potency [6]
inactive and 27.3 µM (active): Potency [2]
inactive and 32.4 µM (active): Potency [7]

N[C@H]1C(O)O[C@H](CO)[C@@H](O)[C@@H]1O (stereo partly drawn)
inactive: Potency [1] | Potency [2] | Potency [3] | Potency [4] | Potency [5] | Potency [6] | Potency [7] | Potency [8] | Potency [9] | Potency [10] | Potency [11] | Potency [12] | Potency [13] | Potency [14] | Potency [15] | Potency [16] | Potency [20] | Potency [18]

O=C(O)/C=C/C(=O)O
inactive: Potency [1] | Potency [2] | Potency [3] | Potency [19] | Potency [10] | Potency [11] | Potency [13] | Potency [14] | Potency [15] | Potency [16] | Potency [20] | Potency [17] | Potency [18]

Cc1cccc(S(=O)(=O)O)c1C
inactive: Potency [1] | Potency [2] | Potency [3] | Potency [4] | Potency [5] | Potency [6] | Potency [7] | Potency [8] | Potency [9] | Potency [10] | Potency [11] | Potency [12] | Potency [13] | Potency [14] | Potency [15] | Potency [16] | Potency [20] | Potency [17] | Potency [18]

C=C(C)C(=O)OCCCCCCCCCCCCC
inactive: Potency [1] | Potency [2] | Potency [3] | Potency [19] | Potency [4] | Potency [6] | Potency [7] | Potency [8] | Potency [9] | Potency [10] | Potency [11] | Potency [12] | Potency [13] | Potency [14] | Potency [15] | Potency [16] | Potency [17] | Potency [18]

OCCc1ccccn1
inactive: Potency [1] | Potency [2] | Potency [3] | Potency [4] | Potency [5] | Potency [6] | Potency [7] | Potency [8] | Potency [9] | Potency [10] | Potency [11] | Potency [12] | Potency [13] | Potency [14] | Potency [15] | Potency [16]

CCCCCCCCCCCCCCCC(=O)OC
inactive: activity change, negative = cytotoxicity [1] 3.99% [at 19 µM] | activity, positive = activation [2] 0.79% [at 19 µM] | activity change [3] 0.561% [at 11.8 µM, stronger effect = higher value] | activation [4] 0.811% [at 13.5 µM] | activation [5] 0.588% [at 13.6 µM] | activity change, negative = cytotoxicity [6] -1.62% [at 13.5 µM] | activity change, negative = cytotoxicity [7] -0.0573% [at 13.5 µM] | activity change, negative = cytotoxicity [8] 2.56% [at 13.5 µM] | activation [9] -4.84% [at 13.5 µM] | activity, negative = inhibition [10] -2.95% [at 12.7 µM] | activation [11] -0.493% [at 15.9 µM] | activity, negative = inhibition [12] -19.7% [at 12.6 µM] | activation [13] -0.393% [at 15.8 µM] | activation [14] -0.453% [at 19 µM] | activity change, negative = inhibition [15] -6.58% [at 18.9 µM] | activity change, negative = inhibition [16] 5.87% [at 19 µM] | activation [17] 0.309% [at 19 µM] | activity change, negative = inhibition [18] -0.0877% [at 18.9 µM]

CCCCN(CCO)CCO
inactive: Potency [1] | Potency [2] | Potency [3] | Potency [4] | Potency [5] | Potency [6] | Potency [7] | Potency [8] | Potency [9] | Potency [11] | Potency [13] | Potency [14] | Potency [15] | Potency [16] | Potency [20] | Potency [17] | Potency [18]

Cc1cccc(N(C)C(=S)Oc2ccc3ccccc3c2)c1
active: Potency [2] 21.7 µM
inactive: Potency [1] | Potency [3] | Potency [4] | Potency [5] | Potency [6] | Potency [7] | Potency [8] | Potency [9] | Potency [14] | Potency [15] | Potency [16] | Potency [17] | Potency [18]

CN1C(=O)CC(C)(c2ccccc2)C1=O (stereo not drawn)
inactive: Potency [1] | Potency [2] | Potency [3] | Potency [4] | Potency [5] | Potency [6] | Potency [7] | Potency [8] | Potency [9] | Potency [10] | Potency [12] | Potency [13] | Potency [14] | Potency [15] | Potency [16] | Potency [20] | Potency [17] | Potency [18]

C=CC(C)(O)CC/C=C(/C)CCC=C(C)C (stereo not drawn)
inactive: Potency [1] | Potency [2] | Potency [3] | Potency [4] | Potency [5] | Potency [6] | Potency [7] | Potency [8] | Potency [9] | Potency [11] | Potency [12] | Potency [13] | Potency [14] | Potency [15] | Potency [16] | Potency [17] | Potency [18]

Cc1cc(N)n(-c2ccccc2)n1
inactive: Potency [1] | Potency [2] | Potency [3] | Potency [4] | Potency [5] | Potency [6] | Potency [7] | Potency [8] | Potency [9] | Potency [10] | Potency [12] | Potency [13] | Potency [14] | Potency [15] | Potency [16] | Potency [17] | Potency [18]

COc1cccc(Br)c1
inactive: Potency [1] | Potency [2] | Potency [3] | Potency [4] | Potency [5] | Potency [6] | Potency [7] | Potency [8] | Potency [9] | Potency [10] | Potency [11] | Potency [12] | Potency [13] | Potency [14] | Potency [16] | Potency [20] | Potency [17]

CCCCCCCCCCCCCCCCCC(=O)OCC(CC)CCCC (stereo not drawn)
inactive: Potency [1] | Potency [2] | Potency [3] | Potency [4] | Potency [5] | Potency [6] | Potency [8] | Potency [9] | Potency [10] | Potency [11] | Potency [12] | Potency [14] | Potency [15] | Potency [16] | Potency [17] | Potency [18]
